Measured values as given in PubChem BioAssay (Tox21).
Records with an inconclusive call do not appear. Unmarked numbers belong to inactive results. Active and inactive are the calls of the source. Calls come from the whole dose curve; as a rule, active = well fitted cell-killing curve with a large enough effect in the repeat runs; inconclusive = weak or mixed curves, or effect the other way; inactive = flat fitted curve, though single readings scatter.

Assay: qHTS assay to identify small molecule antagonists of the androgen receptor (AR) signaling pathway using the MDA cell line - cell viability counter screen (AID 743041; note: nearly all actives have a fitted effect of over 45% in size)
Conditions: MDA-kb2 viability, CellTiter-Fluor, 16 h, cells co-treated with R1881 androgen agonist; series mostly up to 70.3 µM; viability change, negative = cytotoxic: at the top concentration
Description: National Center for Advancing Translational Sciences [NCATS]
NIH Chemical Genomics Center [NCGC]
U.S. Environmental Protection Agency [EPA]
National Institutes of Environmental Health Sciences [NIEHS]
National Toxicology Program [NTP]
U.S. Food and Drug Administration [FDA]
Androgen receptor (AR), a nuclear hormone receptor, plays a critical role in AR-dependent prostate cancer and other androgen related diseases. Endocrine disrupting chemicals (EDCs) and their interactions with steroid hormone receptors like AR may cause disruption of normal endocrine function as well as interfere with metabolic homeostasis, reproduction, developmental and behavioral functions. To identify the compounds that inhibit AR signaling, MDA-kb2 AR-luc cell line (from ATCC, deposited by Wilson et al.) was used to screen the Tox21 10K compound library. MDA-kb2 AR-luc cell line is human breast carcinoma cell line that was stably transfected with a luciferase reporter gene under control of the MMTV promoter containing response elements for both androgen receptor (AR) and glucocorticoid receptor (GR). The cytotoxicity of the Tox21 compound library against the MDA-kb2 AR-luc cell line was tested in parallel by measuring the cell viability using CellTiter-Fluor assay (Promega, Madison, WI) in the same wells.
Tox21 Assay Protocol Summary:
MDA-kb2 AR-luc cells were dispensed at 3,000 cells/4 uL/well of culture medium into white wall/solid-bottom 1536-well plates using a Multidrop Combi (ThermoFisher Scientific, Waltham, MA) dispenser. After the assay plates were incubated at a 37C and 0% CO2 for 5 hr, 23 nL of compounds dissolved in DMSO, positive controls or DMSO only was transferred to the assay plate by a Pintool station (Kalypsys, San Diego, CA), followed by addition of 1 uL of agonist (R1881) in culture medium using a Bioraptr Flying Reagent Dispenser (FRD) workstation (Beckman Coulter, Indianapolis, IN, USA). The plates were incubated at a 37C and 0% CO2 for 16 h. After 15.5 h incubation, 1uL of CellTiter-Fluor reagent (Promega) was added using a Bioraptr FRD to each plate for measuring cytotoxicity. The fluorescence intensity was quantified on a ViewLux plate reader (PerkinElmer, Shelton, CT) following 30 min incubation at 37C and 0% CO2.
% is set by controls: 0 for no effect and ±100 for the full control effect; potency is the fitted concentration of half-maximal effect.

In order of rising “viability change, negative = cytotoxic” value:
1. O=C(N[C@H](c1ccccc1)[C@@H]1CN2CCC1CC2)c1c(Cl)ccc(C(F)(F)F)c1Cl  -4.4% [at 95 µM]
2. N#CCc1ccccc1  -1.93% [at 95 µM]
3. CCCCCCCCOC(=O)c1ccc(C(=O)OCCCCCCCC)c(C(=O)OCCCCCCCC)c1  -0.837% [at 95 µM]
4. CCOC(=O)CBr  0.731% [at 95 µM]
5. Cc1ccc(N)cc1C  2.47% [at 95 µM]
6. C=CCCl  5.31% [at 95 µM]
7. CCCCCC[N+](=O)[O-]  8.92% [at 95 µM]
8. Nc1nc(N)nc(N)n1  11.1% [at 95 µM]
9. C=CC(=O)OCC(C)O (stereo not given)  17.3% [at 95 µM]

In order of falling “viability change, negative = cytotoxic” value:
1. O=C(CBr)OCc1ccccc1  27%
2. C=CC(=O)OCC(C)C  10.8%
3. CCCCNP(N)(N)=S  4.48%
4. C[C@H]1CNCCc2ccc(Cl)cc21  4.26%
5. CO/C=C(/C(=O)OC)c1ccccc1COc1cccc(C(F)(F)F)n1  4.07%
6. COC(=O)C(Cl)C(=O)OC  4.01%
7. C=CCC1([C@H](C)CCC)C(=O)NC(=O)NC1=O  2.99%
8. O=C(NCc1cccnc1)Nc1ccc([N+](=O)[O-])cc1  2.66%
9. [CH3][Sn]([CH3])([Cl])[Cl]  2.01%
10. ClCc1ccccc1  1.31%
11. NCC(CC(=O)O)c1ccc(Cl)cc1 (stereo not given)  0.512%
12. CCOP(O)OCC  0.45%
13. CCOP(=S)(OCC)SCSCC  -0.179%
14. CC(Cl)Cl  -0.804%
15. CCOP(=O)(OCC)O/C(=C/Cl)c1ccc(Cl)cc1Cl  -0.812%
16. Clc1ccc(C2(Cn3cncn3)CC(Br)CO2)c(Cl)c1 (stereo not given)  -0.937%
17. O=C=Nc1ccc(Cl)cc1  -1.03%
18. CCCN(CCCl)c1c([N+](=O)[O-])cc(C(F)(F)F)cc1[N+](=O)[O-]  -1.14%
19. Cc1ccccc1CCl  -1.39%
20. Clc1cccc2ccccc12  -1.56%
21. CCCCc1c(C)nc(NCC)nc1OS(=O)(=O)N(C)C  -1.66%
22. CCOC(=O)COc1cc(-c2nn(C)c(OC(F)F)c2Cl)c(F)cc1Cl  -2.32%
23. COCCOCCO  -16.3%
24. OCCCBr  -19.2%

For `CO[C@@H]1[C@H](OC(=O)NC(=O)CCl)CC[C@]2(CO2)[C@H]1[C@@]1(C)O[C@@H]1CC=C(C)C`, the “viability change, negative = cytotoxic” value was -24.7% [at 32.5 µM].

With `Brc1ccc(Oc2ccccc2)cc1` the Potency was “inactive”.
With `O=[N+]([O-])c1ccc(F)c([N+](=O)[O-])c1` the Potency was 55 µM (active).
For `CCOP(=S)(OCC)Oc1nc(Cl)c(Cl)cc1Cl`, the Potency was “inactive”.
With `O=S1(=O)OC(c2cc(Br)c(O)c(Br)c2)(c2cc(Br)c(O)c(Br)c2)c2ccccc21` the Potency was 62.8 µM (active).
For `COCC(C)N(C(=O)CCl)c1c(C)csc1C` (stereo not given), the Potency was “inactive”.
In the case of `CC(O)(CS(=O)(=O)c1ccc(F)cc1)C(=O)Nc1ccc(C#N)c(C(F)(F)F)c1` (stereo not given), the Potency is reported as “inactive”.
